We go through three molecules from PubChem BioAssay (EPA / NIEHS).

The source made the active and inactive calls. How the source made its calls: active means hit-call score of the fitted dose curve at least 0.9, where 1 is the maximum; inactive means score below 0.9.

Assay [1] can be described thus: UKN5_HCS_SBAD2_neurite_outgrowth: University of Konstanz (UKN) Leist Lab Neurite Outgrowth Assay in human iPSC-derived immature Dorsal Root Ganglia Neurons (UKN5) (AID 2284070). The conditions noted are these: actives raise or lower the signal. The procedure, abridged:
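Cryopreserved SBAD2 peripheral neurons were seeded at 100.000 cells/cm2 in N2-S/KSR medium containing CHIR99021, SU5402 and DAPT, then exposed to compounds for 24 h. Neurite area from calcein-AM high-content imaging was fitted bidirectionally against DMSO.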

The nature of assay [2]: UKN2_HCS_IMR90_neural_migration: University of Konstanz (UKN) Leist Lab Neural Crest Cell Migration Assay in human induced IMR90 Pluripotent Stem Cells (UKN2) (AID 2284204). The conditions noted are these: actives raise or lower the signal. Summed up: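 Using a 96-well stopper format with PLO/laminin/fibronectin coating, neural crest cells from iPSC migrate in cytokine-supplemented N2-S medium; after 24 h, chemicals are applied for a further 24 h, then cells are imaged after dye staining.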

A short description of assay [3]: UKN4_HCS_LUHMES_cell_viability: Viability Assessment in the University of Konstanz (UKN) Leist Lab Neurite Outgrowth Assay in human LUHMES cells (UKN4) (AID 2284232). The procedure, abridged:
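Day-2 differentiated LUHMES, 30000 cells/well, dosed ~30 min–2 h post-seeding; 24 h treatment incl. staining; Hoechst H-33342 + calcein-AM at 23.5 h; HCS imaging; DMSO-normalized, bidirectional fit.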

Assay [4] is described as follows: UKN2_HCS_IMR90_cell_viability: Viability Assessment in the University of Konstanz (UKN) Leist Lab Neural Crest Cell Migration Assay in human induced IMR90 Pluripotent Stem Cells (UKN2) (AID 2284233).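 Further: viability of neural crest cells differentiated from IMR90 iPSC measured by calcein-AM fluorescence imaging; cells exposed to compound for 24 h after a 24 h migration phase.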 The procedure, abridged:
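cMINC format, iPSC-derived neural crest (IMR90); 24 h migration (EGF/FGF, N2-S), then 24 h toxicant. Calcein-AM/H-33342 stain 30 min; fluorescence intensity by HCS; DMSO-normalised, bidirectional fitting.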

As for `Clc1cc(Cl)c(-c2cc(Cl)c(Cl)c(Cl)c2Cl)cc1Cl`, the molecule was called inactive in assay [1]. Moreover, the figures for the concentration at half-maximal activity (AC50) in assay [2], in assay [3] and in assay [4] were 5.57 µM (active), 19.1 µM (active) and 13.3 µM (active), respectively.

On to `CN1CC=C(c2ccccc2)CC1`, for which the molecule was classed as inactive in assay [1], in assay [2], in assay [3] and in assay [4].

Take `[CH3][Sn]([CH3])([CH3])[Cl]`: the half-maximal activity concentration (AC50) in assay [1] is 3.1 µM (active); in assay [2], 7.88 µM (active); in assay [3] it was 4.02 µM (active); in assay [4] it was 4.51 µM (active).
